Results on 30 compounds are retold here after PubChem BioAssay (NCATS).

Records with an inconclusive call do not appear. Active and inactive are the calls of the source. Calls follow the shape of the dose curve; as a rule, active = well fitted cell-killing curve with a large enough effect; inconclusive = small, poorly fitted or top-dose-only effect, or effect the other way; inactive = flat fitted curve, though single readings scatter. Where a SMILES comes first, the peptide text is derived from it. The star is where a group is joined. Cbz = O=C(OCc1ccccc1)*; CH2Cl = ClC*
% is scaled to controls: 0 for no effect and ±100 for the full control effect; potency is read from the fitted curve at half-maximal effect.

In the first test the test system is Es-2. Nature of the test: Primary qHTS to identify gynecologic anti-cancer compounds using libraries of approved drugs and bioactive compounds (AID 1345084). Also: nearly all actives have a fitted effect of over 55% in size. Conditions: Gynecologic cancer cell panel viability, ATPlite luminescence, 48 h; series mostly up to 57.5 µM; activity change, negative = cytotoxicity: at the top concentration. Put shortly:
(§1)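 Five-concentration response, 48 h; readout is ATP-driven luciferase luminescence.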
In general terms: In qHTS, concentration-response curves come from the screen itself.
Consider `Cc1c[nH]c2ncnc(N3CCC(CN)(C(=O)Nc4cccc(OC(=O)N(C)C)c4)CC3)c12`, for which the “activity change, negative = cytotoxicity” value was -1.82% (inactive).

`C=C(C=O)[C@]1(O)C[C@@]2(C)C(=CC1=O)C=C[C@H](OC(=O)/C=C/C=C/[C@H](C)CC)[C@@H]2C`: the “activity change, negative = cytotoxicity” value was 2.02% [at 25.3 µM] (inactive).

`Cc1ccc(N2CCN(S(=O)(=O)N3CCCCC3)CC2)c(C)c1`: the “activity change, negative = cytotoxicity” value was 7.59% (inactive).

For the compound `Cc1cc(F)c(C(=O)Nc2cccc(-c3nncn3C(C)C)n2)cc1-n1cnc(C2CC2)c1`, the “activity change, negative = cytotoxicity” value was 0.812% [at 25.3 µM] (inactive).

Consider `Cn1ncc(Cl)c1-c1cc(C(=O)NC(CN)Cc2ccc(F)c(F)c2)oc1Cl` (stereo not given), for which the “activity change, negative = cytotoxicity” value is -4.69% (inactive).

Regarding `C=C1C(=O)OC2C1CCC1(C)C(O)CC=C(C)C21` (stereo not given), the “activity change, negative = cytotoxicity” value is -3.44% (inactive).

Take `C=CCc1ccc(OC(C)Cc2ccc(OC)c(OC)c2)c(OC)c1` (stereo not given): the “activity change, negative = cytotoxicity” value was -4.47% [at 38.5 µM] (inactive).

As to `Cc1nc(Nc2cnn(C3CCNCC3)c2)nc2c1N(C)C(=O)c1cc3ccccc3cc1N2C`, the “activity change, negative = cytotoxicity” value is -4.18% (inactive).

With `CN(C)C(=O)COC(=O)c1cc(-c2ccc(C3CCNCC3)cc2)c2ccc(-c3ccc(C(F)(F)F)cc3)cc2c1`, the “activity change, negative = cytotoxicity” value was -11.5% (inactive).

Consider `COc1ccc(CNc2nc(N(CCO)CCO)nc3c2ncn3C(C)C)cc1`, for which the Potency was 22.4 µM (active).

For the compound `CCOc1ccc(S(=O)(=O)N2CCCCCC2)c2ccccc12`, the “activity change, negative = cytotoxicity” value was -1.48% (inactive).

As for `CC(C)CC(=O)c1c(O)cc2c(c1O)C(CC(C)C)C1=C(O2)C(C)(C)C(=O)C(C)(C)C1=O` (stereo not given), the “activity change, negative = cytotoxicity” value is -11.6% [at 25.3 µM] (inactive).

With `CCN1CCN(Cc2ccc(NC(=O)c3ccc(C)c(Oc4ccnc5[nH]ccc45)c3)cc2C(F)(F)F)CC1`, the “activity change, negative = cytotoxicity” value was -33.7% [at 38.5 µM] (inactive).

On to `CC1(C)CC[C@]2(C(=O)O[C@@H]3O[C@H](CO)[C@@H](O)[C@H](O)[C@H]3O)CC[C@]3(C)C(=CCC4[C@@]5(C)CC[C@H](O[C@@H]6O[C@H](C(=O)O)[C@H](O)[C@H](O)[C@H]6O)C(C)(C)C5CC[C@]43C)[C@@H]2C1` (stereo not given in full), for which the “activity change, negative = cytotoxicity” value is 2.53% [at 25.3 µM] (inactive).

As to `O=C(NCc1cccs1)c1cc2nc(-c3ccco3)cc(C(F)(F)Cl)n2n1`, the “activity change, negative = cytotoxicity” value is 13.4% (inactive).

Another test concerns HeLa. The description is as above. Conditions: Gynecologic cancer cell panel viability, ATPlite luminescence, 48 h; series mostly up to 57.5 µM; activity change, negative = cytotoxicity: at the top concentration. In short, it runs like this:
as §1
In general terms: Cellular ATP, detected with luciferase, serves as a proxy for viable cell number.
Consider `Cc1c[nH]c2ncnc(N3CCC(CN)(C(=O)Nc4cccc(OC(=O)N(C)C)c4)CC3)c12`, for which the “activity change, negative = cytotoxicity” value is 1.64% (inactive).

On to `CC1(C)CC[C@]23CO[C@@]4(CCC5[C@@]6(C)CC[C@H](O[C@@H]7OC[C@H](O[C@@H]8O[C@H](CO)[C@@H](O)[C@H](O)[C@H]8O[C@@H]8OC[C@@H](O)[C@H](O)[C@H]8O)[C@H](O)[C@H]7O[C@@H]7O[C@H](CO)[C@@H](O)[C@H](O)[C@H]7O)[C@@](C)(CO)C6CC[C@@]5(C)[C@]4(C)C[C@H]2O)[C@@H]3C1` (stereo not given in full), for which the activity change, negative = cytotoxicity is -0.159% [at 11.6 µM] (inactive).

In the case of `O=C(Nc1ncc([N+](=O)[O-])s1)c1ccccc1O`, the “activity change, negative = cytotoxicity” value was -18.6% (inactive).

For `Cc1ccc(NC(=O)C(C)C)cc1C1CCN(Cc2ccc(Oc3ccc(F)c(F)c3)cc2)CC1`, the “activity change, negative = cytotoxicity” value is -18.7% (inactive).

Regarding `C=C(C=O)[C@]1(O)C[C@@]2(C)C(=CC1=O)C=C[C@H](OC(=O)/C=C/C=C/[C@H](C)CC)[C@@H]2C`, the “activity change, negative = cytotoxicity” value is 2.96% [at 25.3 µM] (inactive).

As to `CNc1ccc([N+](=O)[O-])c(Nc2ccc3[nH]ncc3c2)n1`, the Potency is 25.1 µM (active).

As to `Cc1ccc(N2CCN(S(=O)(=O)N3CCCCC3)CC2)c(C)c1`, the “activity change, negative = cytotoxicity” value is -2.57% (inactive).

In the case of `C=C1C(=O)O[C@@H]2[C@H]1CC[C@H](C)C(CCC(=O)O)C2(C)O` (stereo not given in full), the “activity change, negative = cytotoxicity” value was -8.56% (inactive).

On to `CCCCCCCCn1cc(CN(CC)CC)c2cc(-c3cnc(N)nc3)ccc21`, for which the “activity change, negative = cytotoxicity” value was 3.51% (inactive).

`COc1cc(-n2cnc3cc(-c4ccc(Cl)cc4)sc3c2=O)ccc1OCCN1CCCC1`: the “activity change, negative = cytotoxicity” value is 3.92% (inactive).

As for `C/C1=C\CCC2=CC(OC2=O)C(C)(C)/C=C/C1=O` (stereo not given), the “activity change, negative = cytotoxicity” value was -1.5% (inactive).

On to `Cn1ncc(Cl)c1-c1cc(C(=O)NC(CN)Cc2ccc(F)c(F)c2)oc1Cl` (stereo not given), for which the “activity change, negative = cytotoxicity” value is -7.52% (inactive).

Regarding `CCCc1cc(C)[nH]c(=O)c1CNC(=O)c1cc(-c2ccnc(N3CCN(C)CC3)c2)cc2c1cnn2C(C)C`, the Potency was 35.5 µM (active).

Consider `C=C1C(=O)OC2C1CCC1(C)C(O)CC=C(C)C21` (stereo not given), for which the “activity change, negative = cytotoxicity” value is 18.3% (inactive).

On to `CC(C)C[C@H](NC(=O)CNC(=O)OCc1ccccc1)C(=O)N[C@@H](Cc1ccccc1)C(=O)CCl` (Cbz-Gly-Leu-Phe-CH2Cl), for which the “activity change, negative = cytotoxicity” value is -8.64% (inactive).

Turning to `Cc1cc(N2CCN(C(=O)Oc3ccc(-c4ccccc4)cn3)CC2)c2ccccc2n1`, the “activity change, negative = cytotoxicity” value was -11.8% (inactive).

On to `C=C1C(=O)OC2/C=C(\COC(C)=O)CC/C=C(\C=O)CC(OC(=O)C(C)CC)C12` (stereo not given), for which the “activity change, negative = cytotoxicity” value was 11% [at 25.3 µM] (inactive).

For `C/C=C(\C)C(=O)O[C@H]1C=C(CO)C(=O)[C@H](OC(C)=O)[C@H]1C(C)C`, the “activity change, negative = cytotoxicity” value was -21.9% [at 38.5 µM] (inactive).

Turning to `C=C1C(=O)OC2C(OC(=O)C=C(C)C)C(C)=C3C(=O)C=C(C)C3C(O)C12` (stereo not given), the “activity change, negative = cytotoxicity” value is -5.32% [at 38.5 µM] (inactive).

Take `C=CCc1ccc(OC(C)Cc2ccc(OC)c(OC)c2)c(OC)c1` (stereo not given): the “activity change, negative = cytotoxicity” value was -2.6% [at 38.5 µM] (inactive).

As to `C=C1C(=O)O[C@H]2C[C@@H](C)[C@@H]3CCC(=O)[C@@]3(C)C[C@H]12`, the “activity change, negative = cytotoxicity” value is -0.842% (inactive).

On to `CCOc1ccc(S(=O)(=O)N2CCCCCC2)c2ccccc12`, for which the “activity change, negative = cytotoxicity” value is -0.848% (inactive).

For the compound `CCN1CCN(Cc2ccc(NC(=O)c3ccc(C)c(Oc4ccnc5[nH]ccc45)c3)cc2C(F)(F)F)CC1`, the “activity change, negative = cytotoxicity” value is -22.2% [at 38.5 µM] (inactive).

In the case of `CC1(C)CC[C@]2(C(=O)O[C@@H]3O[C@H](CO)[C@@H](O)[C@H](O)[C@H]3O)CC[C@]3(C)C(=CCC4[C@@]5(C)CC[C@H](O[C@@H]6O[C@H](C(=O)O)[C@H](O)[C@H](O)[C@H]6O)C(C)(C)C5CC[C@]43C)[C@@H]2C1` (stereo not given in full), the “activity change, negative = cytotoxicity” value was 18.9% [at 25.3 µM] (inactive).

For the compound `O=C(NCc1cccs1)c1cc2nc(-c3ccco3)cc(C(F)(F)Cl)n2n1`, the “activity change, negative = cytotoxicity” value is 22.3% (inactive).
